# KCNQ2 enhance – potentiators of rat KCNQ2 potassium channel | O88943 | CHO-K1 KCNQ2, FluxOR thallium flux fluorescence; active compounds read high | B-score at 10 µM | 310,000 compounds, 0.54% hits;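 active means fluorescence ratio B-score at least 3 SD of library B-scores, with initial fluorescence B-score within 3 of them, cut at about 5.3 in these data; same plate scores as AID 2156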;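 further: B-score of peak minus minimum over baseline fluorescence ratio after K+ and Tl+ stimulus; positive B-score means potentiation of KCNQ2 with more thallium influx and brighter signal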
# Target sequence (O88943 whole entry, looked up): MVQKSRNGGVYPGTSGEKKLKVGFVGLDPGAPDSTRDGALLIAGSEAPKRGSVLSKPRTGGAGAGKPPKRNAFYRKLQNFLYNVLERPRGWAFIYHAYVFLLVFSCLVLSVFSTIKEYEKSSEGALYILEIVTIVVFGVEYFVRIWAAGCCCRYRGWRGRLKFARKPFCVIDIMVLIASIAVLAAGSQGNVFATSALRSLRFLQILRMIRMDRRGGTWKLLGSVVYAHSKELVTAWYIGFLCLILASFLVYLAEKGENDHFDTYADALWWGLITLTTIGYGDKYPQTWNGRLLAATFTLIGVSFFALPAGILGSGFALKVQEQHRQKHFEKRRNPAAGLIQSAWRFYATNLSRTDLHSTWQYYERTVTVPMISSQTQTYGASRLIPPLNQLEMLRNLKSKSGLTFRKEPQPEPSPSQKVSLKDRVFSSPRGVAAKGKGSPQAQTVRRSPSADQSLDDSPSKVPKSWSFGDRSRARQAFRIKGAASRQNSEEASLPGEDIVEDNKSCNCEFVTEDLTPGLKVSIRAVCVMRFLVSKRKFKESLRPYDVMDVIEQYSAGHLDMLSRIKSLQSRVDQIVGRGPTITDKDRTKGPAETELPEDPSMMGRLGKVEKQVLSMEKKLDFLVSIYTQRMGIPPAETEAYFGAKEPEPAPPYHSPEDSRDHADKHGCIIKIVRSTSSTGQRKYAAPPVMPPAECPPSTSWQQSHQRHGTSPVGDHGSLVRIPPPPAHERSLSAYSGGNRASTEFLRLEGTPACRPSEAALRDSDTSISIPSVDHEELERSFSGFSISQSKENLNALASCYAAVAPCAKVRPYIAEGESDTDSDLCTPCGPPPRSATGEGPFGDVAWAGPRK
# KCNQ2 block – inhibitors of rat KCNQ2 potassium channel. B-score at 10 µM. CHO-K1 KCNQ2, FluxOR thallium flux, 20 min; active compounds read low. 310,000 compounds, 1.1% hits. AID 2156. O88943;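 active means fluorescence ratio B-score at most minus 3 library SDs, with starting brightness B-score within 2 library SDs, cut at about -5.5 in these data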
# Kir21 conf inh – confirmation of mouse Kir2.1 potassium channel inhibitors | shares compounds with KCNQ2 enhance | Kir2.1-expressing cells, FluxOR thallium flux fluorescence; active compounds read low | Tl flux remaining, % of negative control (active compounds read low), % at 10 µM | 2,300 compounds, 41% hits | AID 2032;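 active means Primary-screen hit whose thallium flux fell at least 3 control SD below untreated wells in both duplicates, with normal baseline fluorescence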;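 further: 0% = blank wells without stimulus and 100% = stimulated no-compound controls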
# HEK293 Tl flux – parental HEK293 activity in Kir2.1 inhibitor counter-screen; 2,300 compounds, 19% hits; parental HEK293 cells, FluxOR thallium flux fluorescence; 0% = unstimulated blank wells; shares compounds with KCNQ2 enhance; AID 2105; FluxOR signal as % of negative control (100 = no effect), % at 10 µM;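 active means dye signal at least 3 control SD above or below untreated wells in both duplicates, raw fluorescence within 3, either direction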;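 further: percent is based on the flux ratio of peak minus minimum fluorescence over baseline F0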
# CHO-K1 Tl ctr – counter-screen for KCNQ2 potentiators: effect in parental CHO-K1 cells | shares compounds with KCNQ2 enhance | FluxOR thallium flux fluorescence; zero = vehicle mean+3SD, 100% = vehicle-minus-blank window | activity increase over 3SD of controls, % at 10 µM | 1,200 compounds, 43% hits;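 active means signal rise of at least 3 SD above the untreated control mean, in both duplicate wells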;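 further: counter screen of KCNQ2 potentiator hits so any rise reflects channel-independent effects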
# KCNQ1 sel pot – human KCNQ1 counter-target activity of KCNQ2 potentiators; shares compounds with KCNQ2 enhance; CHO KCNQ1 stable, FluxOR thallium flux fluorescence; beyond 3SD, as % of vehicle-control signal; activation over 3SD threshold, % at 10 µM; 1,200 compounds, 28% hits;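 active means fluorescence ratio rise of at least 3 SD of vehicle wells above their mean, in both replicate wells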;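 further: 0% = vehicle mean plus 3 SD and 100% = vehicle minus unstimulated blank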
# KCNQ2 pot confirm – rat KCNQ2 channel potentiator confirmation. shares compounds with KCNQ2 enhance. CHO-KCNQ2 cells, FluxOR thallium flux fluorescence. potentiation, less the hit threshold, % at 10 µM. 1,200 compounds, 68% hits. AID 2287;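 active means fluorescence ratio rising 3 SD or more over the vehicle control mean in both replicates, plus primary screen hit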;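 further: peak minus minimum thallium fluorescence divided by baseline after K/Tl stimulus; 0% = vehicle mean plus 3 SD and 100% = vehicle minus unstimulated blank difference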
# Kir21 spec – tests whether KCNQ2 potentiators also affect mouse Kir2.1; AID 2345; activity over 3SD threshold, % at 10 µM; HEK293 Kir2.1, FluxOR thallium flux fluorescence; shares compounds with KCNQ2 enhance; 1,200 compounds, 2% hits;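 active means fluorescence ratio rise of at least 3 SD above the vehicle-control mean, seen in both replicates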;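 further: 0% = vehicle mean plus 3 SD and 100% = vehicle minus no-stimulus blank window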
# KCNQ2 W236L pot – potentiates the retigabine-insensitive rat KCNQ2 W236L mutant channel; shares compounds with KCNQ2 enhance; CHO KCNQ2-W236L, automated patch clamp current; current increase over 3SD of negative controls (%), active compounds read high, % at 25 µM; 940 compounds, 10% hits;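 active means current increase at least 3 SD of the untreated controls above them in both duplicate recordings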
# Active calls of the source: *; i = inactive; nt = no result shown. Shown are actives, neighbours in structure and some others; about 1.6% of the full set was active somewhere.
SMILES,KCNQ2 enhance,KCNQ2 block,Kir21 conf inh,HEK293 Tl flux,CHO-K1 Tl ctr,KCNQ1 sel pot,KCNQ2 pot confirm,Kir21 spec,others
Cn1cnc(S(=O)(=O)NCc2ccc(Br)cc2)c1,nt,i,nt,nt,nt,nt,nt,nt,
COc1ccc(CCNc2ncnc3sc(C)cc23)cc1OC,nt,i,65%*,i,nt,nt,nt,nt,
Cc1cccc(CC(=O)NCC2CCCCC2)c1,9.4*,i,i,i,39*,-18,28*,-27,KCNQ2 W236L pot=i
O=[N+]([O-])c1cnn(-c2nc(-c3ccccc3)cc(C(F)(F)F)n2)c1,nt,i,nt,nt,nt,nt,nt,nt,
Cn1nnnc1SCCNCc1ccccc1OCc1ccc(F)cc1,1.2,i,nt,nt,nt,nt,nt,nt,
O=C1c2ccccc2C(=O)N1CCC(c1ccc(F)cc1)c1ccco1 (stereo not given),nt,i,nt,nt,nt,nt,nt,nt,
O=C(NCc1ccco1)c1ccc(C(F)(F)F)cc1,1,i,nt,nt,nt,nt,nt,nt,
O=C(O)C1=C[C@@H](C2CCCCC2)C[C@@H](OCc2ccc(CO)cc2)O1,0.25,i,nt,nt,nt,nt,nt,nt,
COc1ccc(NC(=O)CSc2nc3ccccc3c(=O)n2CCCN2CCCCC2)c(OC)c1,nt,i,62%*,i,nt,nt,nt,nt,
COC(=O)C1=C(C)N(Cc2ccccc2)C(=NCCCCO)N[C@H]1c1ccccc1,nt,i,nt,nt,nt,nt,nt,nt,
COCCCNC(=O)c1ccc2c(c1)OCO2,nt,i,nt,nt,nt,nt,nt,nt,
Cc1ccc(NC(=S)NNc2ncc(C(F)(F)F)cc2Cl)cc1,1.9,i,nt,nt,nt,nt,nt,nt,
OCOCCCn1c(C2CCCN2c2nc(-c3ccc(F)cc3)cs2)nc2cc(Cl)c(N3CCCCC3)cc21 (stereo not given),6.9*,i,i,i,58*,-18,-4,-24,
Clc1ccc(-c2nnc(-c3ccco3)nc2N2CCCCC2)cc1,nt,i,nt,nt,nt,nt,nt,nt,
CN1C(=O)C(CCC(=O)O)NC1=S (stereo not given),0.15,i,nt,nt,nt,nt,nt,nt,
CCCN1CCN(CCCNC(=O)Cn2nc(C)n3c(cc4cc(OC)ccc43)c2=O)CC1,0.9,i,nt,nt,nt,nt,nt,nt,
CCOC(=O)c1sc(=S)n(-c2ccccc2)c1NC(C)=O,7.5*,i,nt,nt,35*,3.6*,7.8*,-61,KCNQ2 W236L pot=i
O=C(Cn1ncc2c3ccccc3n(Cc3ccccc3F)c2c1=O)N1CCN(c2ccccn2)CC1,11*,i,i,i,38*,-10,24*,-32,KCNQ2 W236L pot=i
COc1ccc(C(=O)Nc2ccnn2C2CCN(C(=O)c3cc(C)on3)CC2)cc1,1.1,i,nt,nt,nt,nt,nt,nt,
CCn1c(=S)sc2c(=O)n(CC(=O)Nc3ccccc3C(F)(F)F)c(C)nc21,1.1,i,nt,nt,nt,nt,nt,nt,
CCOC(=O)C1=C[C@]2(CC)CCCN3CCc4c(n1c1ccccc41)[C@@H]32,10*,i,nt,nt,-4,61*,39*,-58,KCNQ2 W236L pot=i
C=CCOC(=O)/C(=C\c1ccccc1)NC(=O)c1ccc(C)cc1,nt,i,nt,nt,nt,nt,nt,nt,
COc1ccc(C[C@H]2CN3C(=NC[C@@H]3Cc3ccc(O)cc3)N2CCNC(=O)c2ccc(C)c(Br)c2)cc1,nt,i,nt,nt,nt,nt,nt,nt,
Cc1cc(-c2ccccc2)oc(=O)c1NC(=O)c1ccccc1,nt,i,nt,nt,nt,nt,nt,nt,
CCCCCCC/C(C)=N/NC(=O)CC(=O)NCCc1ccccc1,5.6*,i,i,i,7.3*,-16,-24,-36,
CCn1ncc([N+](=O)[O-])c1C(=O)Nc1c(C)cccc1C,14*,i,i,i,-18,0,-11,-29,
O=C(O)c1cc(NN=C2c3ccccc3-c3ccccc32)ccc1Cl,9.2*,i,i,i,51*,-14,51*,-44,KCNQ2 W236L pot=22%*
O=C(c1cccnc1)N1N=C(C2CC2)CC1(O)C(F)(F)F (stereo not given),1.6,i,nt,nt,nt,nt,nt,nt,
Cc1cc(C)c(S(=O)(=O)N2CCN(c3ccccc3)CC2)c(C)c1,nt,i,nt,nt,nt,nt,nt,nt,
